Laboratory results as given in PubChem BioAssay.
Values without a mark were called inactive. For some assays here: Results with a measured potency or affinity are listed apart. The source made the active and inactive calls. Unless noted, the rule behind the calls is not given here.

What was measured:
[1] = antimalarial activity against Dd2 strain (AID 2302;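 active = growth inhibition above 50% at the single 2 µM test dose, taken to imply half-maximal potency below 2 µM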;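 note: 0% = DMSO untreated growth and 100% = chloroquine plus artemisinin killed control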); details: P. falciparum Dd2 in RBCs, LDH growth readout, 72 h; at 2 µM; stronger effect = higher value
[2] = human hepatoma cell viability loss – ATP luminescence, cytotoxicity control for P. falciparum antimalarial project, primary screen (AID 2303;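 active = inhibition above 50%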;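 note: 0% = DMSO wells and 100% = digitonin-killed cells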); details: HepG2 viability, 24-48 h, at 10 µM, stronger effect = higher value
[3] = molecular target: L-lactate dehydrogenase (Plasmodium falciparum (isolate CDC / Honduras)) (UniProt Q27743); experiment: PfLDH activity inhibition – cell lysate, 3D7 strain, counter-screen for P. falciparum growth inhibition project (AID 2304);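 note: 0% = vehicle and 100% = reference inhibitor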; details: P. falciparum 3D7 crude extract, LDH APAD/NBT absorbance; at 2 µM; stronger effect = higher value
[4] = inhibition of 3D7 malaria parasite growth – strain 3D7 (AID 2306);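 note: 0% = DMSO wells and 100% = chloroquine plus artemisinin control wells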; details: P. falciparum 3D7 erythrocytic growth, LDH absorbance, 72 h; at 2 µM; stronger effect = higher value
[5] = molecular target: Calcium-dependent protein kinase 1 (Plasmodium falciparum (isolate 3D7)) (UniProt P62344); experiment: PfCDPK1 kinase inhibitors, biochemical, TCAMS library (AID 1159585; cut-off not given, nearly all actives have IC50 up to about 0.98 µM;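 note: inhibitors leave more ATP so luminescence rises with inhibition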); details: recombinant PfCDPK1, Kinase-Glo ATP depletion luminescence
[6] = molecular target: Plasmodium falciparum protein kinase 6 (PK6, PF3D7_1337100) (UniProt Q8IDW1); experiment: PfPK6 kinase inhibitors, biochemical, TCAMS library (AID 1159586); details: recombinant PfPK6, Kinase-Glo ATP depletion luminescence
[7] = molecular target: Protein kinase 7 (PK7), Plasmodium falciparum 3D7 (PF3D7_0213400) (UniProt Q7YTF7); experiment: inhibition of Plasmodium PK7 catalytic activity – biochemical, TCAMS antimalarial set, Kinase-Glo luminescence (AID 1159587); details: recombinant PfPK7, Kinase-Glo ATP depletion luminescence
[8] = molecular target: Calcium-dependent protein kinase 4 (Plasmodium falciparum (isolate 3D7)) (UniProt Q8IBS5); experiment: PfCDPK4 kinase inhibitors, biochemical, TCAMS library (AID 1159588; cut-off not given, nearly all actives have IC50 up to about 0.91 µM); details: recombinant PfCDPK4, Kinase-Glo ATP depletion luminescence
Chain of Calcium-dependent protein kinase 4 (Plasmodium falciparum (isolate 3D7)) (Q8IBS5 whole entry, looked up): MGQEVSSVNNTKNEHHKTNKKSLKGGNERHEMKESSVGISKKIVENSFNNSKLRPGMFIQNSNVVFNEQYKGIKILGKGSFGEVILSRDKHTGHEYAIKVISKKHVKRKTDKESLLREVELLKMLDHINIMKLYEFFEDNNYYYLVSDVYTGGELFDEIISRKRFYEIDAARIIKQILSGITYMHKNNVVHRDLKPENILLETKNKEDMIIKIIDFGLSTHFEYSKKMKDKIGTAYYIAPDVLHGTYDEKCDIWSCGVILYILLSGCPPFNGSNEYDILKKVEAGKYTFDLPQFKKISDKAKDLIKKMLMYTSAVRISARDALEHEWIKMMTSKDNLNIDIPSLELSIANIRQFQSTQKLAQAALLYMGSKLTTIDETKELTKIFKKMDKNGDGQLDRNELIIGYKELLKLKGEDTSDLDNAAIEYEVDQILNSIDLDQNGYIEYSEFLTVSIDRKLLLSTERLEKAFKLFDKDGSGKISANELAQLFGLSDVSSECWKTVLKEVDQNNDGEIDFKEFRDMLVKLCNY

Chain of Plasmodium falciparum protein kinase 6 (PK6, PF3D7_1337100) (Q8IDW1 1-305): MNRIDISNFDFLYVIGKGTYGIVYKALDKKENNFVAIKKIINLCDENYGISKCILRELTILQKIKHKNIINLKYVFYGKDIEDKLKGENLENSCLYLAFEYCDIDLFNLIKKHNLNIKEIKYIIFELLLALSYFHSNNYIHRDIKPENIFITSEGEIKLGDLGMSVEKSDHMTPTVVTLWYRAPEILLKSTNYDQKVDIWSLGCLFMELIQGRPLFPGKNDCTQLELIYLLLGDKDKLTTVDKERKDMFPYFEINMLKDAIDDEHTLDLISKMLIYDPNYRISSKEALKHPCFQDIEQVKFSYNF
Chain of Protein kinase 7 (PK7), Plasmodium falciparum 3D7 (PF3D7_0213400) (Q7YTF7 1-343): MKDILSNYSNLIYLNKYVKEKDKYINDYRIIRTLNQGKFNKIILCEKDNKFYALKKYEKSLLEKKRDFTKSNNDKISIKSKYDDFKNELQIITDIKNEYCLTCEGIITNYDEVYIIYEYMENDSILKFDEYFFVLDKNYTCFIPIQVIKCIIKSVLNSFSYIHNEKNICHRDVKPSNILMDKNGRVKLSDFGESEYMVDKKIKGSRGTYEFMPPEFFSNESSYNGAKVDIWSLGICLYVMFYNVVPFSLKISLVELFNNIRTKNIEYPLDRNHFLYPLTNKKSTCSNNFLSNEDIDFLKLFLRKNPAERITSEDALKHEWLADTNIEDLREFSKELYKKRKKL
Chain of Calcium-dependent protein kinase 1 (Plasmodium falciparum (isolate 3D7)) (P62344 whole entry, looked up): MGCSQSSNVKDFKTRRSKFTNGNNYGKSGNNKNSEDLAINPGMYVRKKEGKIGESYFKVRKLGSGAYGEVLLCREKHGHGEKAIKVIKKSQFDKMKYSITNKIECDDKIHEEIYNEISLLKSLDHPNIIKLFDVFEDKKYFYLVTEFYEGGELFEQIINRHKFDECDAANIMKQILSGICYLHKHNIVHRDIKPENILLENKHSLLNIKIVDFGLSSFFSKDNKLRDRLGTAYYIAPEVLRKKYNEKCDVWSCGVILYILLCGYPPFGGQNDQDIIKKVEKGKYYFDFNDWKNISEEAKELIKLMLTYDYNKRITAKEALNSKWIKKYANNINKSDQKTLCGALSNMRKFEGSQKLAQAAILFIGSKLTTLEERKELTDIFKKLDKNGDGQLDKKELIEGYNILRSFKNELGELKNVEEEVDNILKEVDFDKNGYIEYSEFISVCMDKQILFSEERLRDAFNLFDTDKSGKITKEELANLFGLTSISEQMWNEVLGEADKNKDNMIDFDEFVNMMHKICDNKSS
Chain of L-lactate dehydrogenase (Plasmodium falciparum (isolate CDC / Honduras)) (Q27743 whole entry, looked up): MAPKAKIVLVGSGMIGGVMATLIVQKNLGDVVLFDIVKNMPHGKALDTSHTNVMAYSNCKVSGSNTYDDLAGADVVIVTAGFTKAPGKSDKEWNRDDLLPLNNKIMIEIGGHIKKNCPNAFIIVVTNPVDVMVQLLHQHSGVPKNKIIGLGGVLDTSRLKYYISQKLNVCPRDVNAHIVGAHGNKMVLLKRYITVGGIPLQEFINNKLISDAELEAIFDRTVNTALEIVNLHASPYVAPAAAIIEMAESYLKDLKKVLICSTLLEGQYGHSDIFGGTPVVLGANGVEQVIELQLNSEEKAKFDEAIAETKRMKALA

SMILES	growth inhibition [1]	inhibition [2]	inhibition [3]	growth inhibition [4]	outcome [5]	outcome [6]	outcome [7]	outcome [8]
CCCCNCc1ccc(-c2nc(CN(CCCn3ccnc3)C(=O)C3COc4ccccc4O3)cs2)cc1 (stereo unspecified)	8%	6%	-4%	93% (active)	inactive	inactive	inactive	inactive
Cc1cc(CNCCCCCNCc2ccc(Cl)cc2)ccc1O	-1%	12%	-7%	98% (active)	inactive	inactive	inactive	inactive
Fc1ccc2nc(-c3cccc(-c4ccc(CNCC5CCCO5)cc4)c3)[nH]c2c1 (stereo unspecified)	98% (active)	36%	0%	101% (active)	inactive	inactive	inactive	inactive
Cc1ccc(CNC(=O)[C@H](Cc2ccccc2)Nc2cc(C)nc(Nc3ccccc3)n2)cc1	91% (active)	16%	1%	101% (active)	inactive	inactive	inactive	inactive
CCS[C@@H]1O[C@H](COC(=O)c2ccccc2)[C@H](OC(=O)c2ccccc2)[C@H](OC(=O)c2ccccc2)[C@H]1OC(=O)c1ccccc1	52% (active)	4%	5%	98% (active)	inactive	inactive	inactive	inactive
Cc1ccc2c(c1[N+](=O)[O-])N=NCC2Oc1ccccc1 (stereo unspecified)	19%	16%	-4%	91% (active)	inactive	inactive	inactive	inactive
CC(=O)N/N=C/[C@H](CCc1ccccc1)NC(=O)[C@H](CC(C)C)NC(=O)c1ccc(F)cc1	86% (active)	2%	-4%	95% (active)	inactive	inactive	inactive	inactive
O=C(Nc1cccc(N2CCC(NCc3cccnc3)CC2)c1)c1cccc(C(F)(F)F)c1	2%	26%	-3%	98% (active)	inactive	inactive	inactive	inactive
CN1CCCC1CCNCc1cccc(-c2cnc(N(C)C3CCCCC3)nc2)c1 (stereo unspecified)	95% (active)	98% (active)	2%	99% (active)	inactive	inactive	inactive	inactive
CC(C)(C)CC(C)(C)c1ccc(O)c(C(=O)Nc2cccc([N+](=O)[O-])c2)c1	97% (active)	49%	-8%	95% (active)	inactive	inactive	inactive	inactive
O=C(/C=C/c1ccc(Cl)c(Cl)c1)NCCCCCN1CC[C@H](NC(=O)/C=C/c2ccccc2)C1	1%	10%	1%	93% (active)	inactive	inactive	inactive	inactive
Cc1cc(C)c(CON2C(N)=NC(N)=NC2(C)C)cc1C	93% (active)	65% (active)	2%	92% (active)	inactive	inactive	inactive	inactive
O=C(NCCN1CCOCC1)c1ccc(O)c(-c2cccc(C(F)(F)F)c2)c1	48%	-1%	3%	95% (active)	inactive	inactive	inactive	inactive
COc1ccc(-n2ccnc2SCC(=O)Nc2cc(Cl)ccc2OC)c(OC)c1	92% (active)	-3%	-8%	96% (active)	inactive	inactive	inactive	inactive
COc1ccc(CNC2CCN(C)CC2)cc1-c1ccc(S(=O)(=O)NCc2ccccc2)c(C)c1	98% (active)	81% (active)	3%	100% (active)	inactive	inactive	inactive	inactive
Cc1cnc(NC(=O)c2cn(-c3ccccc3)nc2-c2cccs2)s1	1%	-5%	-1%	91% (active)	inactive	inactive	inactive	inactive
COc1ccc(-n2ccnc2SCC(=O)Nc2cc(C(F)(F)F)ccc2Cl)c(OC)c1	76% (active)	0%	-8%	98% (active)	inactive	inactive	inactive	inactive
CC(=O)c1sc(Cc2nc3ccccc3s2)nc1C	88% (active)	-13%	1%	94% (active)	inactive	inactive	inactive	inactive
CCN1CCC(N(CCCCCCc2ccc(C(F)(F)F)cc2)C(=O)Cn2c(CCc3cccc(F)c3F)cc(=O)c3ccccc32)CC1	82% (active)	32%	-7%	88% (active)	inactive	inactive	inactive	inactive

SMILES	growth inhibition [1]	inhibition [2]	inhibition [3]	growth inhibition [4]	outcome [5]	outcome [6]	outcome [7]	outcome [8]
COc1ccc(CCN2CC[C@H](Nc3nc(-c4ccc(F)c(F)c4)nc4ccccc34)C2)cc1S(N)(=O)=O	64% (active)	18%	-8%	99% (active)	inactive	inactive	inactive	inactive
O=C(CN(c1cccc(C(F)(F)F)c1)S(=O)(=O)c1ccc(Cl)cc1)NCCC(c1ccccc1)c1ccccc1	50% (active)	14%	-2%	94% (active)	inactive	inactive	inactive	inactive
Cc1cccc(CN2CCCN(Cc3ccc(C(=O)Nc4ccc(C(C)(C)C)cc4)cc3)CC2)c1	4%	57% (active)	-7%	97% (active)	inactive	inactive	inactive	inactive
COc1ccccc1CNC(=O)C(=O)Nc1c(-c2ccccc2)[nH]c2ccccc12	91% (active)	0%	-2%	99% (active)	inactive	inactive	inactive	inactive
Cc1cc2c(cc1C(F)(F)F)N(C(=O)Nc1cccc(C(=O)NC3CCN(Cc4ccccc4)CC3)c1)CC2	-5%	19%	-2%	91% (active)	inactive	inactive	inactive	inactive
CC(C)CNCc1ccc(-c2ccc(CNC3CCN(Cc4ccccc4)CC3)cc2)cc1	96% (active)	16%	4%	100% (active)	inactive	inactive	inactive	inactive
O=C(/C=C/c1ccc(Cl)c(Cl)c1)NCCCCCCN1CCN(C(=O)Nc2ccc(Cl)c(Cl)c2)CC1	0%	23%	-1%	88% (active)	inactive	inactive	inactive	inactive
c1ccc(-c2nc(NC3CCCCC3)cc(C3CC3)n2)nc1	76% (active)	35%	2%	97% (active)	inactive	inactive	inactive	inactive
Nc1ccnc2ccc(NC(=O)CCCCCc3ccccc3)cc12	30%	47%	3%	96% (active)	inactive	inactive	inactive	inactive
CCOc1ccccc1CON1C(N)=NC(N)=NC1(C)C	1%	66% (active)	-2%	90% (active)	inactive	inactive	inactive	inactive
COc1cc(OC)cc(-c2nnc(Sc3ccc(C#N)c([N+](=O)[O-])c3)n2C)c1	77% (active)	1%	3%	95% (active)	inactive	inactive	inactive	inactive
OC(CNCc1ccccc1OCc1ccccc1)c1cc(C(F)(F)F)cc(C(F)(F)F)c1 (stereo unspecified)	99% (active)	3%	3%	100% (active)	inactive	inactive	inactive	inactive
CC(C)c1ccc(CN(C)CCCCNC(=O)c2ccc(NC(=O)c3ccc(Cl)cc3)cc2)cc1	0%	17%	0%	92% (active)	inactive	inactive	inactive	inactive
CCOc1ccccc1NC(=O)C(Sc1nc(C)cc(C)c1C#N)c1ccccc1 (stereo unspecified)	98% (active)	-1%	-3%	99% (active)	inactive	inactive	inactive	inactive
O=C(/C=C/c1ccc(Cl)c(Cl)c1)NCCCCCN1CCC(NC(=O)Nc2ccc(OC(F)F)cc2)CC1	18%	33%	6%	101% (active)	inactive	inactive	inactive	inactive
O=C(CSc1ccccn1)Nc1c(F)cccc1F	-5%	-2%	1%	88% (active)	inactive	inactive	inactive	inactive
O=C(NC(NC(=S)Nc1ccc([N+](=O)[O-])cc1)C(Cl)(Cl)Cl)c1cccc(Cl)c1 (stereo unspecified)	100% (active)	24%	0%	97% (active)	inactive	inactive	inactive	inactive
CO/C(=C\C=C\c1cc2cc(Cl)c(Cl)cc2[nH]1)C(=O)NCCCN1CCC(c2ccccc2)CC1	92% (active)	33%	-1%	100% (active)	inactive	inactive	inactive	inactive
